Reference: PubChem BioAssay (NCI)
This is part of a sample that, as a whole, favours compounds with a hit. Of some 83,000 tested, about 20% had one in any assay.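 Interpretation: 100, growth as untreated; towards 0, rising growth inhibition; 0, no net growth; 0 to -100, cell death. Compounds scoring below 10 were considered active.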 A number with no mark means an inactive call. Activity calls are given as the source filed them.

How the values were obtained:
Assay in all cases: NCI-60 one-dose screen, 48 h (100 = growth as untreated, 0 = no growth, -100 = all killed)
Conditions in all cases: 10 µM unless noted
DU-145 prostate = tested on: DU-145 prostate
K-562 leukemia = tested on: K-562 leukemia
MALME-3M melanoma = tested on: MALME-3M melanoma
MDA-MB-231 breast = tested on: MDA-MB-231 breast
RXF 393 renal = tested on: RXF 393 renal
SF-268 CNS = tested on: SF-268 CNS
SF-295 CNS = tested on: SF-295 CNS
SF-539 CNS = tested on: SF-539 CNS
UACC-257 melanoma = tested on: UACC-257 melanoma
M14 melanoma = tested on: M14 melanoma

| Compound | growth (DU-145 prostate) | growth (K-562 leukemia) | growth (MALME-3M melanoma) | growth (MDA-MB-231 breast) | growth (RXF 393 renal) | growth (SF-268 CNS) | growth (SF-295 CNS) | growth (SF-539 CNS) | growth (UACC-257 melanoma) | growth (M14 melanoma) |
| --- | --- | --- | --- | --- | --- | --- | --- | --- | --- | --- |
| NC(=O)[C@@H]1Cc2ccccc2CN1C(=O)c1ccc2c(c1)Cc1ccccc1-2 | 86% | 58.9% | 87.3% | 98.4% | 91.9% | 87.3% | 79.8% | 97.6% | 94.9% | 87.4% |
| COc1ccc(-c2ccc(-c3ccc(C(=N)N)o3)o2)cc1 | 6.23% (active) | -9.69% (active) | 57.1% | 8.3% (active) | 25.1% | 39.8% | 35.6% | 23% | 37.9% | 35.1% |
| CC(Cc1cccc2ccccc12)C(N)=O (stereo not given) | 110% | 104% | 111% | 100% | 113% | 106% | 100% | 96.6% | 104% | 108% |
| O=C1Nc2ccccc2/C1=C/c1cccn1CCCCCCn1c2ccccc2c(=O)c2ccccc21 | 94% | 66.6% | 90.7% | 75.4% | 99.2% | 87% | 97.2% | 100% | 110% | 78.2% |
| COc1ccc2c(c1)c(-c1nc(-c3cn(C)c4ccncc34)cs1)cn2C | -21.9% (active) | -48.9% (active) | -53.6% (active) | -61.2% (active) | -91.7% (active) | 88.5% | 55.3% | 57.4% | 114% | -90.3% (active) |
| O=C(Nc1cccc2c1C(=O)c1cccc(NC(=O)c3ccc(C(=O)Nc4cccc5c4C(=O)c4cccc(NC(=O)c6ccccc6)c4C5=O)cc3)c1C2=O)c1ccccc1 | 115% | 93.5% | 101% | 90.4% | 103% | 109% | 108% | 104% | 95.1% | 113% |
| Cc1ccc(C(F)(F)F)cc1N1CCN(C(=O)[C@H]2C[C@H]2c2ccc(C(F)(F)F)nc2)CC1 | 105% | 78.1% | 94% | 91.3% | 92.8% | 91.3% | 94.7% | 88.6% | 92.7% | 97.5% |
| Clc1ccc(C2=Nn3c(nnc3-c3cc(Cl)cc(Cl)c3Cl)SC2)cc1 | -16.6% (active) | 12.4% | 44.4% | 65.3% | 66.2% | 35% | 14.8% | 72.9% | 71.5% | 11.7% |
| O=C(/C=C/C12c3ccccc3C(c3ccccc31)C1C(=O)NC(=O)C12)c1cccs1 (stereo not given) | 13.5% | 16.8% | 75.6% | 51.6% | 28.1% | 32.9% | 52.5% | 53.9% | 45.7% | 48.2% |
| CC/C(=C(/c1ccc(Cl)cc1)c1ccc(OCCN2CCCCCC2)cc1)c1ccccc1 | 97.2% | 19.8% | 98.5% | 83% | 72.5% | 81.6% | 98.3% | 84.3% | 92.4% | 81.6% |
| Cc1ccccc1NC(=O)c1sc2nc3c(cc2c1N)CCCC3 | 25.2% | 17.6% | 53.9% | 52.5% | 14.2% | 49.6% | 16.4% | 8.72% (active) | 40.7% | 27% |
| CS(=O)(=O)Nc1cc(-c2ccc3ncnc(Nc4cccc(Cl)c4)c3c2)cnc1Cl | 14.5% | 18.9% | -25.7% (active) | 7.96% (active) | -44% (active) | 13.9% | -22.6% (active) | -22% (active) | -3.23% (active) | -2.15% (active) |
| COc1ccc(-n2c(=O)n(-c3ccc(-c4nc5ccc(F)cc5s4)cc3)c(=O)c3cccnc32)cc1 | 106% | 99.7% | 101% | 97.1% | 129% | 106% | 94.5% | 107% | 94.7% | 107% |
| COC(=O)[C@H](C)NC(=O)[C@@H]1CCCN1C(=O)CNC(=O)[C@H](C)N | 105% | 101% | 86.7% | 106% | 108% | 97% | 100% | 106% | 103% | 103% |
| COc1cc(OCc2cccc(-c3ccc4c(c3)OCCO4)c2C)cc(OC)c1C=O | 77.8% | 29.9% | 58.9% | 64.8% | 74.2% | 70.3% | 72.1% | 77.9% | 42.3% | 59.2% |
| COc1cc(NC(=O)c2cncnc2Nc2ccc3c(ccn3Cc3cccc(F)c3)c2)cc(OC)c1 | 79.9% | 15.4% | 71.6% | 57.4% | 62.5% | 68.9% | 50.4% | 44.4% | 72.7% | 47.2% |
| C=C1/C(=C\C=C2/CCC[C@]3(C)[C@@H]([C@H](C)CCCC(C)(C)O)CC[C@@H]23)C[C@@H](OC(=O)CBr)C[C@@H]1O | 92.7% | 30.8% | -67.3% (active) | 20.5% | 93.3% | 18% | 94.6% | -43.1% (active) | 99.3% | 84.4% |
| CC(=O)[C@H]1CC[C@]2(C)[C@@H]1CC[C@@H]1[C@@]3(C)C/C(=C/c4cccnc4)C(=O)C(C)(C)[C@@H]3CC[C@]12C | 85.3% | 30.3% | 82.6% | 83.9% | 97.7% | 79.7% | 89.8% | 97.6% | 63.4% | 71.8% |
| O=C(Oc1ccccc1)c1cc(O)c(O)c(O)c1 | 76.2% | 50.8% | 88% | 63.4% | 110% | 59.7% | 73.5% | 54% | 112% | 68.4% |
| [2H]C([2H])([2H])Oc1ccc(/C=C/C(=O)/C=C(/C=C/c2ccc(OC([2H])([2H])[2H])c(OC([2H])([2H])[2H])c2OC([2H])([2H])[2H])OB(F)F)c(OC([2H])([2H])[2H])c1OC([2H])([2H])[2H] | 68.8% | 29.3% | 57% | 75.1% | 83.8% | 88.8% | 97.2% | 77.7% | 53.5% | 61.2% |
| CCN(CC)c1ccc(/C=N/NC(=O)c2ccccc2Nc2ccnc(C(F)(F)F)c2)c(O)c1 | 20.7% | 62.9% | 45.3% | 56.8% | 51.4% | 14.5% | 24.1% | -11.1% (active) | 19.2% | -17.4% (active) |
| c1ccc2c(-c3cnn4cc(-c5ccc(N6CCNCC6)cc5)cnc34)ccnc2c1 | -83.4% (active) | -23.6% (active) | -89.5% (active) | -67.8% (active) | -77.5% (active) | -62.3% (active) | -93.5% (active) | -95.4% (active) | -72.1% (active) | -81.9% (active) |
| O=C(c1ccc(F)cc1)C1CCN(CCn2c(=O)[nH]c3ccccc3c2=O)CC1 | 108% | 100% | 89.3% | 110% | 115% | 103% | 97.6% | 103% | 110% | 104% |
| COC(=O)CCc1c(/C=C2\N=C(c3ccc[nH]3)C=C2OC)[nH]c(C)c1C(=O)OCc1ccccc1 | 29.9% | 6.23% (active) | -5.75% (active) | -12.6% (active) | -15.9% (active) | 21.4% | -30.4% (active) | -16.9% (active) | 9.69% (active) | -24.7% (active) |
